Records with an inconclusive call do not appear. Calls of active or inactive are those of the source. Rule for the calls: active = hit-call score of the fitted dose curve at least 0.9, where 1 is the maximum; inconclusive = response in the unintended direction; inactive = score below 0.9.
Experiments:
[1] = target: human Sirtuin 3 (SIRT3), SIRT3 (gene 23410) (UniProt Q9NTG7); assay: NVS_ENZ_hSIRT3: NovaScreen (NVS) Enzymatic Assay for human Sirtuin 3 (SIRT3) (AID 2283222)
Outline: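 Cell-free enzyme assay with recombinant protein and fluorescent substrate, product separated by electrophoretic mobility shift; read 1 hour after dosing. Screened in duplicate at 25 uM, then singleton concentration-response up to 50 uM; loss of signal versus DMSO.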

[2] = target: rat Catechol-O-Methyl Transferase (COMT), Comt (gene 24267) (UniProt P22734); assay: NVS_ENZ_rCOMT: NovaScreen (NVS) Enzymatic Assay for rat Catechol-O-Methyl Transferase (COMT) (AID 2283235)
Outline: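 Rat dorsal striatum extract served as COMT source; product quantified by HPLC/spectrophotometry, read at 0 h after dosing. Primary single-concentration screen at 25 uM, followed by concentration series to a 50 uM maximum.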

[3] = target: human Rho Associated Coiled-coil Containing Protein Kinase 1 (ROCK1), ROCK1 (gene 6093) (UniProt Q13464); assay: NVS_ENZ_hROCK1: NovaScreen (NVS) Enzymatic Assay for human Rho Associated Coiled-coil Containing Protein Kinase 1 (ROCK1) (AID 2283214)
Outline: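 Compounds first run in duplicate at 25 uM against recombinant human ROCK1, then followed in concentration series. Kinase activity was read 1 h post-dosing by fluorescence with mobility-shift separation, as signal loss relative to DMSO.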

[4] = target: rabbit Imidazoline 2 Central (I2C), CKB (gene 100009085) (UniProt P00567); assay: NVS_ENZ_rabI2C: NovaScreen (NVS) Enzymatic Assay for rabbit Imidazoline 2 Central (I2C) (AID 2283228)
Outline: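 Rabbit brain membranes, cell-free; readout by filter-based scintillation counting 1.5 hours after dosing, loss of signal vs DMSO. Initial duplicate test at 25 uM, then concentration-response with 50 uM top concentration.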

[5] = target: human Protein Tyrosine Phosphatase Receptor Type M (PTPRM), PTPRM (gene 5797) (UniProt P28827); assay: NVS_ENZ_hPTPRM: NovaScreen (NVS) Enzymatic Assay for human Protein Tyrosine Phosphatase Receptor Type M (PTPRM) (AID 2283215)
Outline: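 Read-out is fluorescence after electrophoretic separation of substrate and product, taken 1.33 h post-dosing with recombinant enzyme. Compounds screened at 25 uM in duplicate, then concentration series for actives; activity as signal loss relative to DMSO.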

[6] = target: rat Constitutive Nitric Oxide Synthase (CNOS), Nos1 (gene 24598) (UniProt P29476); assay: NVS_ENZ_rCNOS: NovaScreen (NVS) Enzymatic Assay for rat Constitutive Nitric Oxide Synthase (CNOS) (AID 2283236)
Outline: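 Single 25 uM duplicate screen, then concentration series to 50 uM for chemicals meeting threshold. Rat brain membrane-derived CNOS activity detected radiometrically by filtration and scintillation counting, 1 h after compound addition; DMSO as baseline.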

[7] = target: bovine Dopamine Receptor (DR), Non-selective Binding, DRD1 (gene 281125) (UniProt Q95136); assay: NVS_GPCR_bDR_NonSelective: NovaScreen (NVS) G Protein-Coupled Receptor Assay for bovine Dopamine Receptor (DR), Non-selective Binding (AID 2283241)
Outline: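 Filter-based radioligand binding with bovine striatal membrane, incubated 1 h; DMSO as negative baseline. Initial duplicate single-point test at 25 uM preceded concentration series for actives.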

[8] = target: Adenosine receptor A1 (Bos taurus) (UniProt P28190); assay: NVS_GPCR_bAdoR_NonSelective: NovaScreen (NVS) G Protein-Coupled Receptor Assay for bovine Adenosine Receptor (AdoR), Non-selective Binding (AID 2283244)
Outline: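 Cell-free binding with membranes from bovine striatum: radioligand displaced by test chemical, read after 1 h by filtration and scintillation. Single-point 25 uM duplicate primary, 50 uM top concentration in follow-up curves, DMSO baseline.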

[9] = target: human Vascular Endothelial Growth Factor Receptor 2 (VEGFR2), KDR (gene 3791) (UniProt P35968); assay: NVS_ENZ_hVEGFR2: NovaScreen (NVS) Enzymatic Assay for human Vascular Endothelial Growth Factor Receptor 2 (VEGFR2) (AID 2283230)
Outline: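 Cell-free recombinant VEGFR2 kinase, fluorescent substrate with electrophoretic mobility-shift separation; read 1 h after dosing. Screened at 25 uM in duplicate, hits to concentration-response up to 50 uM; loss-of-signal versus DMSO.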

[10] = target: sheep Cyclooxygenase-2 (Cox2), PTGS2 (gene 443460) (UniProt P79208); assay: NVS_ENZ_oCOX2: NovaScreen (NVS) Enzymatic Assay for sheep Cyclooxygenase-2 (Cox2) (AID 2283231)
Outline: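 Compounds were first run at 25 uM in duplicate against tissue-extracted ovine COX-2; those passing a preset inhibition threshold went to singleton concentration-response testing with a 50 uM maximum. Read-out: absorbance at 0.66 hour.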

[11] = target: human Tropomyosin Receptor Kinase A (TRKA), NTRK1 (gene 4914) (UniProt P04629); assay: NVS_ENZ_hTrkA: NovaScreen (NVS) Enzymatic Assay for human Tropomyosin Receptor Kinase A (TRKA) (AID 2283224)
Outline: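 Compounds were screened at 25 uM in duplicate, then concentration series to a 50 uM top for those meeting threshold (e.g. 30% inhibition). Enzyme was recombinant human TrkA, incubated 1 h. Product formation was quantified by fluorescence after mobility-shift separation.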

[12] = target: human Vascular Endothelial Growth Factor Receptor 1 (VEGFR1), FLT1 (gene 2321) (UniProt P17948); assay: NVS_ENZ_hVEGFR1: NovaScreen (NVS) Enzymatic Assay for human Vascular Endothelial Growth Factor Receptor 1 (VEGFR1) (AID 2283226)
Outline: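 Kinase activity of recombinant human VEGFR1 was read by fluorescence after electrophoretic separation of product from substrate, 1 h post-dosing; initial duplicate single-point testing at 25 uM, followed by concentration-series follow-up, with DMSO as baseline.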

[13] = target: sheep Cyclooxygenase-1 (Cox1), PTGS1 (gene 443551) (UniProt P05979); assay: NVS_ENZ_oCOX1: NovaScreen (NVS) Enzymatic Assay for sheep Cyclooxygenase-1 (Cox1) (AID 2283239);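 note: actives reduce cyclooxygenase activity so potencies are for inhibitors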
Outline: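 Colorimetric enzyme readout using sheep seminal-vesicle cyclooxygenase-1, measured 0.66 h post-dosing. Single-concentration duplicates at 25 uM first, then concentration series for actives, with DMSO as baseline and plate controls.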

[14] = target: human SRC Proto-Oncogene, Non-receptor Tyrosine Kinase (SRC), SRC (gene 6714) (UniProt P12931); assay: NVS_ENZ_hSRC: NovaScreen (NVS) Enzymatic Assay for human SRC Proto-Oncogene, Non-receptor Tyrosine Kinase (SRC) (AID 2283223)
Outline: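 Compounds passing 30% inhibition at 25 uM (duplicate) were titrated to a top concentration of 50 uM. Enzyme activity read by fluorescence with mobility-shift substrate/product separation after 1 h; DMSO baseline.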

[15] = system: bovine Angiotensin II Receptor Type 2 (AT2), gene 407157; assay: NVS_GPCR_bAT2: NovaScreen (NVS) G Protein-Coupled Receptor Assay for bovine Angiotensin II Receptor Type 2 (AT2) (AID 2283240)
Outline: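 Radioligand displacement on bovine cerebellar membranes, 1 hour incubation, filter-based scintillation counting; loss of signal vs DMSO. Duplicate single-point screen at 25 uM, then concentration-response to 50 uM maximum.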

Sequence of rabbit Imidazoline 2 Central (I2C), CKB (gene 100009085) (P00567 whole entry, looked up): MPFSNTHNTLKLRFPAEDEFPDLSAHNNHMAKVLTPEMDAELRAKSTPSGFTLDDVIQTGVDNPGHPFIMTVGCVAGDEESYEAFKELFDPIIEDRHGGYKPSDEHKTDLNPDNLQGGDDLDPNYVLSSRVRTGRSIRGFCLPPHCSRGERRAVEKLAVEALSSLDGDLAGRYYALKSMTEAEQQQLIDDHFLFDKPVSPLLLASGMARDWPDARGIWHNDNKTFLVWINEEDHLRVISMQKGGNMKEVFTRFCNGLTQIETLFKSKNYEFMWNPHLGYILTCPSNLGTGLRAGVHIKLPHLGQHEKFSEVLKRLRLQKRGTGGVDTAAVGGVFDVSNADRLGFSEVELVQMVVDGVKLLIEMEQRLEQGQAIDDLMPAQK
Sequence of human Sirtuin 3 (SIRT3), SIRT3 (gene 23410) (Q9NTG7 whole entry, looked up): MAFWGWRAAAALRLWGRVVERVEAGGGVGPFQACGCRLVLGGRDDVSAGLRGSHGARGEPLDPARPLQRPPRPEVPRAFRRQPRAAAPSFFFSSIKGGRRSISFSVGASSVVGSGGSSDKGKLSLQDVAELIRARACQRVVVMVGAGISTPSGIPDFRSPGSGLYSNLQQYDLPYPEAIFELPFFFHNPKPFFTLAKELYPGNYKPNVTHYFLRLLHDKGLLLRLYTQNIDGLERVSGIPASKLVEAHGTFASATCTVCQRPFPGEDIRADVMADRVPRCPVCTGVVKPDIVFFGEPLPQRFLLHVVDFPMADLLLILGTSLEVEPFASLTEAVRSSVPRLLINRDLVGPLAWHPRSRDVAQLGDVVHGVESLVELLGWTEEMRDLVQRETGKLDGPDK
Sequence of sheep Cyclooxygenase-1 (Cox1), PTGS1 (gene 443551) (P05979 whole entry, looked up): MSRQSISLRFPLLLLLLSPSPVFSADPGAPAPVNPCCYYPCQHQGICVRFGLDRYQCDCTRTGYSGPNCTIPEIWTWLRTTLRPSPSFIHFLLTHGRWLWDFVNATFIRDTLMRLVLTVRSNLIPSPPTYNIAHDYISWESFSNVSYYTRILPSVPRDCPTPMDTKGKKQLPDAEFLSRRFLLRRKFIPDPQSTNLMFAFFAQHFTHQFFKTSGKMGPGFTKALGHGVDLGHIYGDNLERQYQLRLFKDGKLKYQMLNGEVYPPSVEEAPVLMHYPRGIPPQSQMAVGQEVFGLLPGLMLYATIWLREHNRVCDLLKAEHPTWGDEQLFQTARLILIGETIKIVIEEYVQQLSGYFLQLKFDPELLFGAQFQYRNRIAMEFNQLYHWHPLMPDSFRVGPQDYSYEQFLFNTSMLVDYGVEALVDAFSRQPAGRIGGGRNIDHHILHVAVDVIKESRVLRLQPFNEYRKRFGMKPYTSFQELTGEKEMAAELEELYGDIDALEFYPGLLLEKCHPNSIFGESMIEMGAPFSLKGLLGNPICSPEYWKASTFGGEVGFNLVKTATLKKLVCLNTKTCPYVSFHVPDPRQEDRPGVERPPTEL
Sequence of human Vascular Endothelial Growth Factor Receptor 2 (VEGFR2), KDR (gene 3791) (P35968 whole entry, looked up): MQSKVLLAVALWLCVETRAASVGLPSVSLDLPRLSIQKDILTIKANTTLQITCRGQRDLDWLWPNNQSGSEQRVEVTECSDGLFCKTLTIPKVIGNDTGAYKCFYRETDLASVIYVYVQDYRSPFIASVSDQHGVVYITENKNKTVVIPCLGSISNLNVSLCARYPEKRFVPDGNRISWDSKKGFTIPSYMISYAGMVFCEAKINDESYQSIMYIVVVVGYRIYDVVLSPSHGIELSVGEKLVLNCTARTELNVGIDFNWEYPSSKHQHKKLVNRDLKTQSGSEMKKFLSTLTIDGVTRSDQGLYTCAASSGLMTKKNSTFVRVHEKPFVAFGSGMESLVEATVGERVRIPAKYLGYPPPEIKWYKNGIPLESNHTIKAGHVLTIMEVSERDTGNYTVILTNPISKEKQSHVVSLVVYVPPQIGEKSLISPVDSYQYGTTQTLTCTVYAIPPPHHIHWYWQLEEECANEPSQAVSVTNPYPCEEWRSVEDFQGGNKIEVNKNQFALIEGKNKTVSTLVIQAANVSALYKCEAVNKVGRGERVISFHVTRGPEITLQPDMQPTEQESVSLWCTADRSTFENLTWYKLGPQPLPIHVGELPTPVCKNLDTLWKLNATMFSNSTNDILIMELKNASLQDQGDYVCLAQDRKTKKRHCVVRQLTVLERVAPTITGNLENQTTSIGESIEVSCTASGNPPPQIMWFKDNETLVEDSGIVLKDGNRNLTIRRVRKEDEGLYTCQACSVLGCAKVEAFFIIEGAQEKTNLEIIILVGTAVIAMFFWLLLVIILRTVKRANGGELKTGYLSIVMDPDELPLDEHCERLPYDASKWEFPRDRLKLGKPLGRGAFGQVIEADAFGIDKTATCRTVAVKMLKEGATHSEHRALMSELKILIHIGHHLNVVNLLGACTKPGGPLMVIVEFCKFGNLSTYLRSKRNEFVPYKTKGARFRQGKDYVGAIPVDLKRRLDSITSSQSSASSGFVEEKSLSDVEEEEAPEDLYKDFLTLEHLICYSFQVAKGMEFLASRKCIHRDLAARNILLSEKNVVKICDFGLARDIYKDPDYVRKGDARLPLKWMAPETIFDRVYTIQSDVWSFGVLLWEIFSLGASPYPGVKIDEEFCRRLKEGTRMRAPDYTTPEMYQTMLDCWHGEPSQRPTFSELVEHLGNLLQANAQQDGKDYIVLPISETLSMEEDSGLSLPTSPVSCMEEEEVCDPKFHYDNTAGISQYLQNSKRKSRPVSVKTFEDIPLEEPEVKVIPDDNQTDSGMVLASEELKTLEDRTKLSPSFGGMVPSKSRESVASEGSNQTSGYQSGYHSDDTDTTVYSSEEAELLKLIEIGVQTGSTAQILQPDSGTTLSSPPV
Sequence of Adenosine receptor A1 (Bos taurus) (P28190 whole entry, looked up): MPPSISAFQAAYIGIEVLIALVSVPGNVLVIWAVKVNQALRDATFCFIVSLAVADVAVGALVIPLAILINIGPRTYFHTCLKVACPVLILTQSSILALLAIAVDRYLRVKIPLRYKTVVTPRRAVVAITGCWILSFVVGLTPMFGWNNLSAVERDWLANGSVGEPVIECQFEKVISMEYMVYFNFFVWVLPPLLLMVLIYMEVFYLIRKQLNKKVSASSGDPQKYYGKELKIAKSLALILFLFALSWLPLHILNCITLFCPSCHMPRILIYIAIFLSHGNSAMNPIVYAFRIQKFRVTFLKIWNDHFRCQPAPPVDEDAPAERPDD
Sequence of rat Catechol-O-Methyl Transferase (COMT), Comt (gene 24267) (P22734 whole entry, looked up): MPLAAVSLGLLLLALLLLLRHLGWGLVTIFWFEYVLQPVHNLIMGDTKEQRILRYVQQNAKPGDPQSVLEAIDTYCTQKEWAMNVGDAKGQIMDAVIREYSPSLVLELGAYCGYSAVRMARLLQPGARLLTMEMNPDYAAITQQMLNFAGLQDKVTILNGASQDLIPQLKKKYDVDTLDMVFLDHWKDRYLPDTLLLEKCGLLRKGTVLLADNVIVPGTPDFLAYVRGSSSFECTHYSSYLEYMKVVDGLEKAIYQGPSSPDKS
Sequence of bovine Dopamine Receptor (DR), Non-selective Binding, DRD1 (gene 281125) (Q95136 whole entry, looked up): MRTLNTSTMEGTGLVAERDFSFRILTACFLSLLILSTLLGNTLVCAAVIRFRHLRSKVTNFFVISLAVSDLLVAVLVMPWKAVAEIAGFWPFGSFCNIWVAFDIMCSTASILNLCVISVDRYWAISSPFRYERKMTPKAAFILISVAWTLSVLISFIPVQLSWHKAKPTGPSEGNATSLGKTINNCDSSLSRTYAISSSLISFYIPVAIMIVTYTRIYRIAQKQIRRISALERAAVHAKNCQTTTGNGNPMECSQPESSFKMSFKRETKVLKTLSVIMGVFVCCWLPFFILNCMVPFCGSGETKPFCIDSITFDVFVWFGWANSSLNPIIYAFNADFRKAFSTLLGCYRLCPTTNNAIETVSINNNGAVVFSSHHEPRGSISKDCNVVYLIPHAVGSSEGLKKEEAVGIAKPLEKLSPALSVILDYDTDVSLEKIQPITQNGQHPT
Sequence of sheep Cyclooxygenase-2 (Cox2), PTGS2 (gene 443460) (P79208 whole entry, looked up): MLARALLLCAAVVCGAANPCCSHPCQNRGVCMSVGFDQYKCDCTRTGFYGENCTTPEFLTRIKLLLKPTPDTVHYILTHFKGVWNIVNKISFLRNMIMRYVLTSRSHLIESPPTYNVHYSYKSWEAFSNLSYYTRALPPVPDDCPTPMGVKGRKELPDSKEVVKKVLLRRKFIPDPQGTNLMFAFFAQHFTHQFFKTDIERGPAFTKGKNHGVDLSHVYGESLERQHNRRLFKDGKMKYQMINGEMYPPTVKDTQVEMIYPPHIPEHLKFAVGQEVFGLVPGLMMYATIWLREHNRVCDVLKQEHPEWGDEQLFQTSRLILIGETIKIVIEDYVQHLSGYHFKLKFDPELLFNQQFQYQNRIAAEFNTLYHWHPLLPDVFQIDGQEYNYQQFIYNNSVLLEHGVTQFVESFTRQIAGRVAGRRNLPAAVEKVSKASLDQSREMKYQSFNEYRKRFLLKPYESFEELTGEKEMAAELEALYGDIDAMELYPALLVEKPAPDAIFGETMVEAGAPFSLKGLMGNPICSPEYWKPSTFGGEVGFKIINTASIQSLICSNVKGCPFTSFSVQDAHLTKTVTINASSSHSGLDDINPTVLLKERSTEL
Sequence of human SRC Proto-Oncogene, Non-receptor Tyrosine Kinase (SRC), SRC (gene 6714) (P12931 whole entry, looked up): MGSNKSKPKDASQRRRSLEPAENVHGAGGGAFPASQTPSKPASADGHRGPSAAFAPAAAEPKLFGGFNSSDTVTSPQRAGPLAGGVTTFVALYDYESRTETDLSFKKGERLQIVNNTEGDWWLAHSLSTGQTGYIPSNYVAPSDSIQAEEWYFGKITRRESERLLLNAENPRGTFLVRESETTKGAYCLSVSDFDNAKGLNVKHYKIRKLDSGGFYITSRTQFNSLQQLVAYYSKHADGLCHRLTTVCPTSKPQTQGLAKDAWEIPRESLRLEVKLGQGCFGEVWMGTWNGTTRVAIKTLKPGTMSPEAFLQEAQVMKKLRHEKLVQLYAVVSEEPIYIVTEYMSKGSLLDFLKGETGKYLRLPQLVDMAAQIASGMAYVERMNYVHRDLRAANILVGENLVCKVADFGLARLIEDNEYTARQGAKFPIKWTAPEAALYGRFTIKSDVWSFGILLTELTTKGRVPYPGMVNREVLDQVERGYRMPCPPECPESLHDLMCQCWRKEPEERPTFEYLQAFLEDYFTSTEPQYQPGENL

`O=C1O[C@H]([C@@H](O)CO)C(O)=C1O` was tested, and the outcome [1] was “inactive” and the AC50 [2] was 11.5 µM (active).

In the case of `CC(C)(c1cc(Br)c(O)c(Br)c1)c1cc(Br)c(O)c(Br)c1`, the outcome [3] is reported as “inactive”.

With `Cc1oc2c(NC(=O)c3c(Cl)cccc3Cl)cccc2c1C(C)(C)O` the outcome [1] was “inactive” and the outcome [4] was “inactive”.

For `CCN(CC)C(=O)c1cc(S(=O)(=O)Cc2ccccc2)c(N2CCC(c3ccccc3)CC2)cc1N(CC)CCN(C)C`, the outcome [5] was “inactive”, the AC50 [1] was 4.57 µM (active) and the outcome [6] was “inactive”. The AC50 [7] was 6.88 µM (active) and the outcome [8] was “inactive”.

`CCCCOC(=O)c1ccc(O)cc1` was tested, and the outcome [9] was “inactive”, the AC50 [10] was 7.62 µM (active) and the outcome [6] was “inactive”.

For `CCCCCCCCCCCO`, the outcome [9] was “inactive”.

With `CCCC(=O)OCCC(C)C` the outcome [4] was “inactive”.

With `CCCCCCCCCCCCO` the outcome [9] was “inactive”.

`CN(C)C(=O)C1(N2CCCCC2)CCN(CC[C@@]2(c3ccc(Cl)c(Cl)c3)CN(C(=O)c3ccccc3)CCO2)CC1` was tested, and the outcome [9] was “inactive” and the AC50 [7] was 4.5 µM (active).

`CC1(C)NC(=O)N(c2ccc([N+](=O)[O-])c(C(F)(F)F)c2)C1=O` was tested, and the AC50 [8] was 9.79 µM (active).

With `O=C(O)Cc1cc(I)c(Oc2ccc(O)c(I)c2)c(I)c1` the AC50 [11] was 2.58 µM (active).

In the case of `CCCCCCCCCCCC[N+](C)(C)C`, the AC50 [4] is reported as 2.13 µM (active).

For `Cc1cc2c(cc1C(F)(F)F)N(C(=O)Nc1ccc(Oc3cccnc3C)nc1)CC2`, the outcome [12] was “inactive”.

For `O=CCCCC=O`, the AC50 [10] was 15.4 µM (active).

With `CO[C@H]1/C=C/O[C@@]2(C)Oc3c(C)c(O)c4c(O)c(c(/C=N/N5CCN(C)CC5)c(O)c4c3C2=O)NC(=O)/C(C)=C\C=C\[C@H](C)[C@H](O)[C@@H](C)[C@@H](O)[C@@H](C)[C@H](OC(C)=O)[C@@H]1C` the AC50 [10] was 7.74 µM (active) and the AC50 [13] was 3.36 µM (active).

`CCCCCCCCOC(=O)c1cc(O)c(O)c(O)c1` was tested, and the AC50 [10] was 18.3 µM (active), the AC50 [2] was 2.54 µM (active) and the outcome [13] was “inactive”.

`c1ccc2ccccc2c1` was tested, and the outcome [14] was “inactive” and the outcome [9] was “inactive”.

`CCCOC(=O)c1cc(O)c(O)c(O)c1` was tested, and the AC50 [10] was 14.8 µM (active), the AC50 [2] was 0.454 µM (active) and the AC50 [13] was 12 µM (active).

In the case of `CN(C)c1ccc(C(=C2C=CC(=[N+](C)C)C=C2)c2ccc(N(C)C)cc2)cc1`, the outcome [4] is reported as “inactive”, the AC50 [9] is reported as 0.572 µM (active) and the AC50 [8] is reported as 13.6 µM (active).

With `CC(C)(C)c1cc(/C=C2\SC(N)=NC2=O)cc(C(C)(C)C)c1O` the outcome [9] was “inactive”, the outcome [13] was “inactive” and the outcome [8] was “inactive”.

In the case of `CC[C@H](NC(=O)c1cc(F)ccc1NS(=O)(=O)c1cccc2cccnc12)c1ccccc1`, the outcome [13] is reported as “inactive”.

For `CC1=CC(=O)/C(=C(/C)O)C(=O)O1`, the outcome [10] was “inactive”.

`COc1cccc([C@H](O)C2CCN(CCc3ccc(F)cc3)CC2)c1OC` was tested, and the AC50 [4] was 12.7 µM (active) and the AC50 [7] was 5.96 µM (active).

In the case of `CCCCCc1ccc(N)cc1`, the AC50 [13] is reported as 7.04 µM (active).

With `CN(C[C@@H](CC[N+]12CCC(C3CCCCC3)(CC1)CC2)c1ccc(Cl)c(Cl)c1)C(=O)c1cc(C(F)(F)F)cc(C(F)(F)F)c1` the AC50 [15] was 36.7 µM (active).

For `Cc1c2ccccc2c(C)c2c1ccc1ccccc12`, the outcome [9] was “inactive” and the AC50 [13] was 43.3 µM (active).

For `NCc1cccc(C2CCN(C(=O)c3ccc(C#Cc4ccccc4F)o3)CC2)c1`, the AC50 [4] was 7.1 µM (active).

With `CCN(Cc1cccnc1)C(=O)c1cccc(Cl)c1[C@]1(C)C(=O)N(Cc2ccc(OC)cc2OC)c2ccc(Cl)cc21` the outcome [9] was “inactive”.

Source: PubChem BioAssay (EPA / NIEHS)
